# In PubChem BioAssay (NCATS):
# Inconclusive results are not listed. A call without a number means that no potency is given here. The source made the active and inactive calls. Calls follow the shape of the dose curve; as a rule, active = well fitted curve in the direction sought with a large enough effect; inconclusive = small, poorly fitted or top-dose-only effect, or another doubt; inactive = no such curve, though single readings can be large; an effect the other way counts as inactive or inconclusive.
# Columns and labels:
# [1] = molecular target: Parathyroid hormone/parathyroid hormone-related peptide receptor (Homo sapiens) (UniProt Q03431); assay: qHTS for PTHR1 Agonists: Optimization Screen against the NCGC LOPAC library (AID 1347079);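 also: GloSensor cAMP luminescence in HEK-293 GP2 cells expressing human PTHR1 with IBMX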
# How it was run: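 Agonist readout: GloSensor cAMP luminescence, read after 15 min at room temperature. HEK-293-derived GP2 line carries PTHR1; compounds tested as a titration for 1 hr at 37C in presence of IBMX. M-PTH (1-15) served as control.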
# [2] = molecular target: N-terminal Xaa-Pro-Lys N-methyltransferase 1 (Homo sapiens) (UniProt Q9BV86); assay: qHTS Assay for Inhibitors of N-terminal methyltransferase 1 (NTMT1): LOPAC validation of the NTMT1 SAHH-coupled ThioGlo3 Assay (AID 1347143);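 also: SAH from peptide methylation measured as thiol fluorescence via SAHH coupling and ThioGlo3; potency is read from the fitted curve at half-maximal effect; nearly all actives have a fitted effect of over 70% in size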
# How it was run: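 Inhibition of NTMT1 methylation of peptide SPKRIA is followed by converting SAH with SAHH and labelling the released thiol with ThioGlo3. Plates are read at 340/450nm before and 30 min after reagent addition, both at room temperature.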
# [3] = system: Zika virus NS2B-NS3 protease (unlinked); assay: Optimization of GU AMC qHTS for Zika virus inhibitors: Unlinked NS2B-NS3 protease assay (AID 1347151); also: potency is read from the fitted curve at half-maximal effect; nearly all actives have a fitted effect of over 80% in size
# How it was run: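 In this qHTS, compounds acted on 25 nM unlinked Zika NS2B–NS3 in pH 8.0 Tris/Tween buffer. Cleavage of an AMC peptide ran 15 min at room temperature, to about 20% conversion.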
# [4] = Confirmatory screen GU Rhodamine qHTS for Zika virus inhibitors qHTS (AID 1347157); also: potency is read from the fitted curve at half-maximal effect; nearly all actives have a fitted effect of over 70% in size
# How it was run: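 Percent inhibition came from the 15-min rise in Rhodamine110 fluorescence (1.5 microM substrate, ~15% conversion), normalized to no-inhibitor and no-enzyme wells and Hill-fitted. Unlinked protease, 25 nM, pH 8.0 Tris buffer; compounds up to 114 microM, 15-min preincubation.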
# [5] = ZIKV-mCherry secondary qHTS for Zika virus inhibitors (AID 1347158); also: potency is read from the fitted curve at half-maximal effect
# How it was run: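 Vero, 5,000 cells/well, o/n 37 °C; cpd pin-transferred in DMSO; ZIKV-mCherry MOI 1, 48-72 h 37 °C; 32% PFA stock fix, Hoechst; imaged 10x DAPI/mCherry; mCherry+ threshold 450 RFU; % infection.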
# [6] = system: Zika virus NS2B-NS3 protease (linked); assay: 384 well plate NINDS AMC confirmatory qHTS for Zika virus inhibitors (AID 1347163); also: potency is read from the fitted curve at half-maximal effect; nearly all actives have a fitted effect of over 50% in size
# How it was run: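 Linked NS2B-NS3 protease (final 5 nM, 30 nM or 60 nM) was preincubated with compounds (final up to 1 mM) for ~15 minutes. Ac-VKTGKR-AMC substrate (final 30 microM) then reacted for 25 minutes at room temperature in the dark. Fluorescence (ex 355/em 460 nm) was normalized to no-enzyme and no-inhibitor controls.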
# [7] = system: Zika virus NS2B-NS3 protease (linked construct); assay: 384 well plate NINDS Rhodamine confirmatory qHTS for Zika virus inhibitors (AID 1347164); also: top concentration of the series differs between compounds; nearly all actives have a fitted effect of over 65% in size
# How it was run: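 Cleavage of Ac-LKRR-Rhodamine 110 (10 microM final) by linked protease (final 5, 30 or 60 nM) was followed as fluorescence at 485/538 nm after 25 min, room temperature, dark. Compounds preincubated ~15 min.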
# [8] = molecular target: Lysine-specific demethylase 5B (Homo sapiens) (UniProt Q9UGL1); assay: Optimization screen for KDM5B Histone Demethylases FDH coupled qHTS against the LOPAC library (AID 1347166)
# How it was run: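 KDM5BDeltaAP (200nM final) preincubated 10 min with compound, then 12.5uM H3K4Me3, 25uM a-ketoglutarate, ascorbate, Fe(II), NAD+ and FDH added; 50mM HEPES pH 7.5, 0.01% Tween-20. NADH fluorescence (340/450 nm) change over 30 min, room temperature.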
# [9] = qHTS to identify inhibitors of the type 1 interferon - major histocompatibility complex class I in skeletal muscle: primary screen against the NCATS LOPAC collection (AID 1347405);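 also: lytic HiBiT luminescence reporting HLA-B protein level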
# How it was run: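 Luminescence from HiBiT fused to endogenous HLA-B in CRISPR-engineered human myoblasts served as the read-out. Cells received 4.0 ng/ml IFN-beta plus compound (seven concentrations, 1:4.3 steps, highest 46 uM final) for 24 hrs before lytic detection.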
# [10] = qHTS for inhibitors of adenylyl cyclases using a fission yeast platform: a pilot screen against the NCATS LOPAC library (AID 1347410)
# How it was run: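 Inhibition of GNAS-stimulated AC9 activity in S. pombe was inferred from derepression of a PKA-repressed fbp1-GFP reporter, measured as cytometric fluorescence after 18 h at 30C with compounds at up to 57 µM.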
# [11] = Validation qHTS assay for inhibitors of Activation Induced Cytidine Deaminase (AID): UDG Counterscreen signal (AID 1347427)
# How it was run: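 Counterscreen read of UDG activity (2 U/mL, 4/3x) in the FRET deamination format with AID (1 uM, 4/3x), DJC20/DJC23 substrates (250 nM, 4x), 4 h at room temperature. NaOH stop, fluorescence at 560 ex/665 em.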
# [12] = molecular target: Single-stranded DNA cytosine deaminase (Homo sapiens) (UniProt Q9GZX7); assay: Validation qHTS assay for inhibitors of Activation Induced Cytidine Deaminase (AID): AID signal (AID 1347429); also: potency is read from the fitted curve at half-maximal effect
# How it was run: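 Fluorescence at 540 nm excitation and 590 nm emission reports ssDNA cytosine deamination by AID, with UDG in the same well. Compound-treated reactions ran 4 hr at room temperature with DJC20/DJC23 substrate, followed by 30 min NaOH treatment.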
# [13] = Primary qHTS for inhibitors of La Crosse Virus (LACV) - induced cell death in SH-SY5Y cells (AID 1508616);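 also: top concentration of the series differs between compounds; higher means more rescue of cells from virus-induced death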
# How it was run: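 Protection against LACV-induced cell death is scored in SH-SY5Y cells exposed to compounds and virus (0.01 MOI) for 6 days. Data normalized to virus-infected DMSO wells and virus-free DMSO wells.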
# [14] = Primary qHTS for small molecule stabilizers of the endoplasmic reticulum resident proteome: Secreted ER Calcium Modulated Protein (SERCaMP) assay (AID 1508630)
# How it was run: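 GLuc-SERCaMP-expressing SH-SY5Y cells, pretreated 16 h with compound, are challenged with thapsigargin to empty ER calcium stores; after 4 h, coelenterazine is added directly to the medium and luminescence is imaged.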
# Papain (Carica papaya) = Papain (Carica papaya) (UniProt P00784); assay: Primary qHTS assay for inhibitors of the protease papain (AID 1645873);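 also: papain turnover of Z-FR-AMC read as the AMC fluorescence gain over 10 min; potency is read from the fitted curve at half-maximal effect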
# [15] = molecular target: Rap guanine nucleotide exchange factor 3 (Homo sapiens) (UniProt O95398); assay: Confirmatory qHTS for antagonist of cAMP-regulated guanine nucleotide exchange factor 3 (EPAC1) (AID 1645880); also: potency is read from the fitted curve at half-maximal effect; nearly all actives have a fitted effect of over 55% in size
# How it was run: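 Nucleotide exchange uses 100 nM EPAC1, 250 nM RAP1B-BODIPY-GDP and 50 uM GDP, with compounds in a concentration-titration series. After 5 min at room temperature, fluorescence (480 nm ex/540 nm em) is read every 5 min for 30 min. Data are normalized to control ATA and DMSO.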
# [16] = molecular target: Rap guanine nucleotide exchange factor 3 (Homo sapiens) (UniProt O95398); assay: Confirmatory qHTS for agonist of cAMP-regulated guanine nucleotide exchange factor 3 (EPAC1) (AID 1645881);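 also: EPAC1 catalysed release of BODIPY-GDP from Rap1B seen as fluorescence loss; nearly all actives have a fitted effect of over 75% in size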
# [17] = molecular target: Rap guanine nucleotide exchange factor 4 (Homo sapiens) (UniProt Q8WZA2); assay: Confirmatory qHTS for agonist of cAMP-regulated guanine nucleotide exchange factor 4 (EPAC2) (AID 1645884);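 also: nucleotide exchange releases bodipy-GDP from Rap1 and this lowers its fluorescence; nearly all actives have a fitted effect of over 65% in size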
# [18] = molecular target: Rap guanine nucleotide exchange factor 4 (Homo sapiens) (UniProt Q8WZA2); assay: Confirmatory qHTS for antagonist of cAMP-regulated guanine nucleotide exchange factor 4 (EPAC2) (AID 1645885); also: potency is read from the fitted curve at half-maximal effect; nearly all actives have a fitted effect of over 25% in size
# [19] = molecular target: Metallo-beta-lactamase type 2 (Klebsiella pneumoniae) (UniProt C7C422); assay: qHTS to identify inhibitors of the New Delhi Metallo-beta-lactamase (NDM): assay validation screen against the NCATS LOPAC Collection (AID 1794843); also: potency is read from the fitted curve at half-maximal effect
# How it was run: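 NDM-1 at 2 nM final in 50 mM HEPES pH 7.0 with 1 uM ZnSO4 and 0.01% Tween20 was preincubated with library compounds in DMSO. Nitrocefin (50 uM stock) was then added, and absorbance at 485 nm was read at the kinetic plateau.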
# [20] = molecular target: Glutathione peroxidase 1 (Homo sapiens) (UniProt P07203); assay: Primary qHTS Assay for Inhibitors of Recombinant Selenoprotein Glutathione Peroxidase 1 (GPX1) (AID 1845191); also: nearly all actives have a fitted effect of over 65% in size
# How it was run: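 10 nM GPX1 + cpd, 30 min RT; start w/ 1 mM GSH, 0.5 mM cumene hydroperoxide, 0.5 mM NADPH, 100 nM GR, 0.01% BSA; buffer 50 mM Tris-HCl pH 7.5, 2 mM EDTA, 150 mM NaCl; Fl 340/450, 0 & 15 min.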
# Sequence of Rap guanine nucleotide exchange factor 4 (Homo sapiens) (Q8WZA2 whole entry, looked up): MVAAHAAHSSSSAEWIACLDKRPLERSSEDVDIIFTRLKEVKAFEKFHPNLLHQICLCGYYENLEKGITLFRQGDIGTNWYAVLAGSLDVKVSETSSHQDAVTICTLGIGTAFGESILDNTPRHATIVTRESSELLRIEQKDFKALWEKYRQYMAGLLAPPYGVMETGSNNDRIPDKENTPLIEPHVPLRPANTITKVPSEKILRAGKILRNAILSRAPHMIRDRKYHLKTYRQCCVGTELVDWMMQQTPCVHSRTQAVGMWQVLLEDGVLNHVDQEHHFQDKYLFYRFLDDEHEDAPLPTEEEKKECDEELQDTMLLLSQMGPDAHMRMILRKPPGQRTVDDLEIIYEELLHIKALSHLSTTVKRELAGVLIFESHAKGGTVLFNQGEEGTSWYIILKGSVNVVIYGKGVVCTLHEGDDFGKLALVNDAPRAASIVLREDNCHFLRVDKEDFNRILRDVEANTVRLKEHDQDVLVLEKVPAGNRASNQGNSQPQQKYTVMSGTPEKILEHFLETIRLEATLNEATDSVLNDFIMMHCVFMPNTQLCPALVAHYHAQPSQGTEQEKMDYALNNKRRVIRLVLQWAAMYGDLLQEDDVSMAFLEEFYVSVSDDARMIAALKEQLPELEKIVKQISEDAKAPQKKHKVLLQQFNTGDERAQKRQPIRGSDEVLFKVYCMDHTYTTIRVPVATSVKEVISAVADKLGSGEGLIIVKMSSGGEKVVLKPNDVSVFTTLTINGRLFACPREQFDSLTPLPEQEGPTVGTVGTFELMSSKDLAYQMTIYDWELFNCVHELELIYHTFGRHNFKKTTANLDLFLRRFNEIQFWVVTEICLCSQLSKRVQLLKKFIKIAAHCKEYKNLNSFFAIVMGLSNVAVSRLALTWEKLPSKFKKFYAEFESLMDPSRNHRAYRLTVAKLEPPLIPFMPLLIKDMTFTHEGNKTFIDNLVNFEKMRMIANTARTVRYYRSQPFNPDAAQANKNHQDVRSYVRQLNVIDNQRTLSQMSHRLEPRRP
# Sequence of Rap guanine nucleotide exchange factor 3 (Homo sapiens) (O95398 whole entry, looked up): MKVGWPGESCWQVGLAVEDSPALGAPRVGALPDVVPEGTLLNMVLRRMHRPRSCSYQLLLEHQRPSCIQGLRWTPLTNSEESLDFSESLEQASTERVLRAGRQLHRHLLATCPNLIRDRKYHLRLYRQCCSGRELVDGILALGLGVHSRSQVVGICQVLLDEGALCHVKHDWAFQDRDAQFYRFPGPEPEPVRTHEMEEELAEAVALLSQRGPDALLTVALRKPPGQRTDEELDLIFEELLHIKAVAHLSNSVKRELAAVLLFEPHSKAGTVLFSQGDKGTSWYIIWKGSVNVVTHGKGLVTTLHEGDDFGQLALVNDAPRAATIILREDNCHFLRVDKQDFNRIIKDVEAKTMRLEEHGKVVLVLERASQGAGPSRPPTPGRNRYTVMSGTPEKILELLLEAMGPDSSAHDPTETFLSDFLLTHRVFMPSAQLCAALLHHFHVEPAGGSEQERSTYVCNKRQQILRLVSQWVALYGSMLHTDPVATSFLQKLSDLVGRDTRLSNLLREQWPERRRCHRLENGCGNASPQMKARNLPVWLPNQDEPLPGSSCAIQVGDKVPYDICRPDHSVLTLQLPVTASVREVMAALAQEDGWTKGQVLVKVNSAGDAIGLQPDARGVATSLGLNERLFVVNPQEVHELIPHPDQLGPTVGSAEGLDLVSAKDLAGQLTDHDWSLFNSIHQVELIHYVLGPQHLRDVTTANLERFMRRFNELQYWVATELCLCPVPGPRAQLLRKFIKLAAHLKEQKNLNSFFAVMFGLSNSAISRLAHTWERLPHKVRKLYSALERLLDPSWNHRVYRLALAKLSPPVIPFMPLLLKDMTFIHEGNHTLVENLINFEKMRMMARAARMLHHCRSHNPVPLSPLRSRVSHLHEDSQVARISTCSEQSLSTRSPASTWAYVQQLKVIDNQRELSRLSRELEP
# Sequence of Lysine-specific demethylase 5B (Homo sapiens) (Q9UGL1 whole entry, looked up): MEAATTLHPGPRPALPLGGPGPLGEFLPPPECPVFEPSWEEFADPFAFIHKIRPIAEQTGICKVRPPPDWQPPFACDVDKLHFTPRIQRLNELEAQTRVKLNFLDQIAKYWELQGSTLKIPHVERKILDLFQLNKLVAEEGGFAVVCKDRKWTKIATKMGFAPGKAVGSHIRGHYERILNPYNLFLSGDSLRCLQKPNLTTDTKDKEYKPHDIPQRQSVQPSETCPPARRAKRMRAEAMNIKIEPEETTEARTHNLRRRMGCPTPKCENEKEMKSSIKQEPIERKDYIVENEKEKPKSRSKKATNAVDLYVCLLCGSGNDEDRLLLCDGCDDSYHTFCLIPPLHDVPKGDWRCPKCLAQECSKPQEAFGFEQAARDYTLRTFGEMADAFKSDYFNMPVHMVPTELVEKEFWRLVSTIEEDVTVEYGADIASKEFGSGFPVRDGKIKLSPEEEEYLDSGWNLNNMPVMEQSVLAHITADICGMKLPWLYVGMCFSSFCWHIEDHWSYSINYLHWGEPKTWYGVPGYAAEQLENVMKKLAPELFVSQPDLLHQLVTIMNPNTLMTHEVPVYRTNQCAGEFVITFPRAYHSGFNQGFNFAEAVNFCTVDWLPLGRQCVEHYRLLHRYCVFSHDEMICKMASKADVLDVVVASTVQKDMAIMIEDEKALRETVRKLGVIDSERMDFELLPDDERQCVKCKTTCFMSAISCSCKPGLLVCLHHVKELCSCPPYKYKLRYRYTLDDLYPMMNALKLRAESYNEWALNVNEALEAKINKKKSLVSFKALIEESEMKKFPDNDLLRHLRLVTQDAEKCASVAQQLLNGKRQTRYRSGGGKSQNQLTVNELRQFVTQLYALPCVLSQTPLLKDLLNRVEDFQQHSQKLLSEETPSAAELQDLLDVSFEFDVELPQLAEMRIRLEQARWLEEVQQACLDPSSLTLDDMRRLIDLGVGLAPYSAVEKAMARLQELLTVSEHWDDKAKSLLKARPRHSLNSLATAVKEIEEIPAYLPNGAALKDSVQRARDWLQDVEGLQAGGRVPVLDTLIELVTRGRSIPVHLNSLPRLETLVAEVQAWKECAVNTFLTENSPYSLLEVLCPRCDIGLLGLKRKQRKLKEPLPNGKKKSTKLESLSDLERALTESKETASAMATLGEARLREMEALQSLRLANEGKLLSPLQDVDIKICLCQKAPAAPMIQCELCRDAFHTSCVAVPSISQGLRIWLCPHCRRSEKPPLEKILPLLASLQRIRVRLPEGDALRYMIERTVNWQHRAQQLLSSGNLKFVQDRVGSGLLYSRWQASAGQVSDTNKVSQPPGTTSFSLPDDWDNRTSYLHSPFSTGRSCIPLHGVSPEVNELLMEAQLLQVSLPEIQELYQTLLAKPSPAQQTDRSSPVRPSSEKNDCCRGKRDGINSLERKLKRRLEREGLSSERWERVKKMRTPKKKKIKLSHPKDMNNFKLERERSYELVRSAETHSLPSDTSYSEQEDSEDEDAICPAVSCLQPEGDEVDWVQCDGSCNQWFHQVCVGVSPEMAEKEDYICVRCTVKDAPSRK
# Sequence of N-terminal Xaa-Pro-Lys N-methyltransferase 1 (Homo sapiens) (Q9BV86 whole entry, looked up): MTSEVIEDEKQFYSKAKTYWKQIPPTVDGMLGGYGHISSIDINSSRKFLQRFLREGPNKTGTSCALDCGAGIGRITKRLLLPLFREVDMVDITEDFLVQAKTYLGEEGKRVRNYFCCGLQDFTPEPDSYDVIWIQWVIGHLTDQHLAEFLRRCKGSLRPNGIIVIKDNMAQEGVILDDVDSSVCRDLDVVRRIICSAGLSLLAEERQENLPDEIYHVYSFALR
# Sequence of Papain (Carica papaya) (P00784 whole entry, looked up): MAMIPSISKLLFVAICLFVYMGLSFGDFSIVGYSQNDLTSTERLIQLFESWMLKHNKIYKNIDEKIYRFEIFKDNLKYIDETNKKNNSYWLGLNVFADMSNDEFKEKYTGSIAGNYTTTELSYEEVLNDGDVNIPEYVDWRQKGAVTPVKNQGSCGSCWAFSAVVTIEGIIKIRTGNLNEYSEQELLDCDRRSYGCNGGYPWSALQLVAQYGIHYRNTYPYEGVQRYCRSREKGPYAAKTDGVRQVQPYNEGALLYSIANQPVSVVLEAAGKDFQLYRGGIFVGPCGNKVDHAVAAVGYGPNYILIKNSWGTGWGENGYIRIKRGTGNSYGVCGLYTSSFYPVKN
# Sequence of Metallo-beta-lactamase type 2 (Klebsiella pneumoniae) (C7C422 whole entry, looked up): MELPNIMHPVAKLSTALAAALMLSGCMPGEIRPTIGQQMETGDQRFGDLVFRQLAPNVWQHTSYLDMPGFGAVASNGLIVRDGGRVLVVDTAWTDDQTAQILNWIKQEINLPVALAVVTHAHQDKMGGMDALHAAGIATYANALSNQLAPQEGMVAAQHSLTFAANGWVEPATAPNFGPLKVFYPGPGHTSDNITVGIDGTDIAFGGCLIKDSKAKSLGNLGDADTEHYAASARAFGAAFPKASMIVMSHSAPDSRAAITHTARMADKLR
# Sequence of Parathyroid hormone/parathyroid hormone-related peptide receptor (Homo sapiens) (Q03431 whole entry, looked up): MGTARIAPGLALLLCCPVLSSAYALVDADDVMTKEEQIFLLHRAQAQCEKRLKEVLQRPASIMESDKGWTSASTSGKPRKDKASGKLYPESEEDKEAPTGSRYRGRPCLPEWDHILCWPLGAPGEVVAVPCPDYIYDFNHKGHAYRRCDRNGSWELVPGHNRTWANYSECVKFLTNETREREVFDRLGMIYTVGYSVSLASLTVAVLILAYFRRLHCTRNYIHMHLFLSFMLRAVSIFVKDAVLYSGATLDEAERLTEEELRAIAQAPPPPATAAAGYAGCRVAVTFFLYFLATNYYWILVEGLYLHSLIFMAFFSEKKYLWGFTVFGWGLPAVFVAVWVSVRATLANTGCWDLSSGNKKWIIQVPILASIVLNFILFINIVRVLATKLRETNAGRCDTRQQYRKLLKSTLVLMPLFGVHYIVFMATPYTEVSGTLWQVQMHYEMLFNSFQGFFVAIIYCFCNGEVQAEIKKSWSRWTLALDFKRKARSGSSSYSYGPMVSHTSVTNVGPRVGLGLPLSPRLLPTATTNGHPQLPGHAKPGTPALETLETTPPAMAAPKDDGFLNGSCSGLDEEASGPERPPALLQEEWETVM
compound,measurement,setting,value
Nc1c(S(=O)(=O)O)cc(Nc2ccc(Nc3nc(Cl)nc(Nc4ccc(S(=O)(=O)O)cc4)n3)c(S(=O)(=O)O)c2)c2c1C(=O)c1ccccc1C2=O,outcome,[1],inactive
same,Potency,[2],44.7 µM (active)
same,Potency,[3],10.6 µM (active)
same,Potency,[4],2.24 µM (active)
same,Potency,[5],8.91 µM (active)
same,Potency,[6],10 µM (active)
same,Potency,[7],inactive
same,outcome,[8],inactive
same,Potency,[9],inactive
same,outcome,[10],inactive
same,outcome,[11],inactive
same,Potency,[12],28.2 µM (active)
same,outcome,[13],inactive
same,Potency,[14],inactive
same,Potency,Papain (Carica papaya),1.78 µM (active)
same,Potency,[15],9.93 µM (active)
same,outcome,[16],inactive
same,outcome,[17],inactive
same,Potency,[18],22.1 µM (active)
same,Potency,[19],631 nM (active)
same,Potency,[20],inactive
